# Screening data: PubChem, several laboratories
# Shown are actives, neighbours in structure and some others; about 1.8% of the full set was active somewhere.
# DUSP3 inh – DUSP3 (human) phosphatase inhibition. P51452. recombinant VHR phosphatase, pNPP absorbance. inhibition, % at 13.3 µM. hit rate 0.52% among 290,000. AID 1654; in the data active means inhibition above about 50%
# Target sequence (P51452 whole entry, looked up): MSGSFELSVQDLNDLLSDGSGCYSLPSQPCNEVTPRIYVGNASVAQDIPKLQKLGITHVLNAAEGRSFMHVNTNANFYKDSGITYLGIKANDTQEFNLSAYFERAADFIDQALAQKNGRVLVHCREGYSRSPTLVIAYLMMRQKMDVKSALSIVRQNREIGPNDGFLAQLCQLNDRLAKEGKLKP
# CCHF vOTU inh – blocks the CCHF virus ovarian tumor domain protease | AID 651958 | inhibition, % at 11.5 µM | hit rate 0.55% among 370,000 | CCHFV vOTU protease, Pep-AMC fluorescence; in the data active means inhibition above about 30%; further: 0% = vehicle wells with enzyme and 100% = no enzyme wells
# PrPC surface inh – inhibitors of human cell surface prion protein PrPC | P04156 | TR-FRET read-out | inhibition, % at 13.8 µM | hit rate 0.43% among 370,000 | AID 720596; in the data active means inhibition above about 24%; further: 0% = median of the test wells and 100% = reference compound wells
# Y pestis TopoI – Y. pestis Topo-I inhibition via cleavage products; Y. pestis Topo-I cleavage product accumulation, plate reader; activity, % at 10 µM; hit rate 0.064% among 360,000; AID 504884; in the data active means activity above about 50%, passing the limit was not always enough
# BH1578 lux ind – quorum light induction in luxS cqsA deficient V. cholerae. V. cholerae BH1578 lux reporter, luminescence, 6 h. activation, % at 18.7 µM. hit rate 0.16% among 350,000; in the data active means activation mostly above about 9.7%, no sharp cut-off
# MazF activator – activators of E. coli MazEF toxin-antitoxin RNase; hit rate 0.32% among 350,000; activation, % at 20 µM; FAM/BHQ RNA-DNA oligo cleavage fluorescence, 5 h; in the data active means activation above about 50%
# Target sequence (P0AE70 whole entry, looked up): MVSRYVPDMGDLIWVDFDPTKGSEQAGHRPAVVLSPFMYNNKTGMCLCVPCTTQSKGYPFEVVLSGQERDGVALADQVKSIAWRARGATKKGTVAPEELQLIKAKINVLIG
# * = called active by the depositor; i = inactive; . = no result shown.
SMILES,DUSP3 inh,CCHF vOTU inh,PrPC surface inh,Y pestis TopoI,BH1578 lux ind,MazF activator
CN(C(=S)Nc1ccccc1)c1ccccc1,-8,1,7,-6,i,4
O=C(N1CCOCC1)C12CC3CC(C1)CC(C(=O)N1CCOCC1)(C3)C2,3,-7,-1,-4,5.6*,5
CCOC(=O)N1CCc2c(sc3ncn(Cc4ccc(F)cc4)c(=O)c23)C1,18,6,6,14,0,5
O=c1c2ccccc2c(C=NCc2ccccn2)c(O)n1-c1ccccc1,8,10,6,-6,i,162*
COc1ccc(NC(=O)/C(=C\c2ccc(F)cc2)NC(=O)c2ccco2)cc1,56*,-2,1,3,0,-3
Fc1cccc(CCN2C(=S)NC[C@@H]2CC2CCCCC2)c1,27,17,8,52*,i,-7
CC(C)c1ccc(N2C(=O)CC(Sc3ncn[nH]3)C2=O)cc1 (centres undefined),-1,8,7,-1,-1,7
CCCCc1ccc2nc(NC(=O)c3ccco3)sc2c1,.,.,7,.,.,.
CCN1CCN(C(=S)c2ccc(O)cc2)CC1,47,10,0,-7,-1,2
CC1CC(O)C(C)CN1 (centres undefined),-2,-14,-10,-1,i,-6
CCCCNC(=O)C1CCCN1C(=O)Nc1cc(Cl)cc(Cl)c1 (centres undefined),.,-1,-3,.,.,.
CC(=O)O[C@H]1CC[C@@]2(C)C(CCC3C2CC[C@]2(C)OC(=O)CCC32)C1 (some centres undefined),22,5,7,24,i,4
Cc1sc2ncn(CC(=O)NCCN3CCOCC3)c(=O)c2c1S(=O)(=O)N1CCC(C)CC1,2,-10,0,3,i,3
COc1cccc(CN(C)C(=O)c2ccc(COc3ccc(Cl)cc3)cc2)c1OC,58*,1,-1,17,-5,-8
O=C(CN1C(=O)COc2ccccc21)NCCN1CCCC1,50*,5,4,6,i,4
NC(CCc1ccccc1)c1csc(NC(=O)NCCc2ccccc2)n1 (centres undefined),.,-3,1,-4,-1,.
Cc1nc(NC(=O)CN2CCN(c3ccccc3F)CC2)sc1C(=O)N(C)C,57*,-3,-2,-2,-1,3
COC(=O)c1ccc(CN2CCCC(C(=O)Nc3cccc(-n4cccn4)c3)C2)cc1 (centres undefined),52*,0,-2,13,0,-10
COC(=O)N/N=C\c1ccc(-c2cc(Cl)c(Cl)cc2Cl)o1,2,-8,3,-4,0,55*
O=C(NC1CCCCC1)C(c1ccc(Cl)cc1)N(C(=O)c1ccccn1)c1cccnc1 (centres undefined),57*,.,.,.,.,.
Nc1nonc1-n1nnc(C(=O)N/N=C/c2ccc(Cl)cc2Cl)c1CN1CCOCC1,-15,5,-4,-3,0,124*
CCc1ccc2nc(SCC(=O)N3CC(=O)Nc4ccccc43)c(C#N)cc2c1,22,-1,1,20,0,83*
O=C1C=C(NCCc2cc(Br)c(O)c(Br)c2)C(=O)c2ncccc21,.,108*,-33,-13,2,-9
CCC(C)NC(=O)c1ccc(CNS(=O)(=O)c2ccc3c(c2)C(C)(C)C(=O)N3C)cc1 (centres undefined),17,-1,-3,-4,0,107*
COc1ccccc1C(=O)NC1CCCCN(Cc2ccccc2C)C1=O (centres undefined),.,5,11,.,.,.
SMILES,DUSP3 inh,CCHF vOTU inh,PrPC surface inh,Y pestis TopoI,BH1578 lux ind,MazF activator
COc1cc(CNc2ccc(O)cc2)cc(Br)c1OCc1ccccc1,22,94*,-16,-4,2,2
CC(=O)c1ccc(NC(=O)C2=CC(c3ccc4c(c3)OCO4)=NS(=O)(=O)N2C)cc1,56*,16,-10,-12,0,11
CCc1nnc(NC(=O)c2cccc(S(=O)(=O)N3CCc4ccccc43)c2)s1,24,15,2,0,0,4
Cc1cccn2c(=O)c3cc(C(=O)NC4CCCCC4)c(=N)n(CCN4CCOCC4)c3nc12,13,-39,-29,11,0,12
Fc1cccc(NCc2cn3ccccc3n2)c1,-5,-9,-6,-1,2,6
O=C1OCC/C1=C\c1ccc2c(c1)OCO2,52*,20,-2,0,i,10
Cc1cc(O)cc(=O)n1-c1cc(C(F)(F)F)cc(C(F)(F)F)c1,.,-3,-6,.,.,.
CN(CCc1cnn(C)c1)Cc1cn(C)nc1-c1ccc2c(c1)OCCO2,52*,1,-3,1,0,4
C(#Cc1ccccc1)C[N+]1(CC#Cc2ccccc2)CCCCC1,6,11,18,8,-2,57*
N#C/C(=N\Nc1ccc(Cl)cc1)C(=O)c1ccccc1,3,4,7,-9,0,-18
CCCCCCOC(=O)CCc1c(C)nc(N)[nH]c1=O,52*,-8,-2,0,i,0
CC(=O)Nc1ccc(S(=O)(=O)NCCC(=O)OCC(=O)NNC(=O)c2ccccc2)cc1,.,-8,-7,-9,i,5
CC(=O)c1cccc(-c2ccc3c(=O)[nH]c(Nc4ccccc4)cc3c2)c1,.,104*,-2,-15,1,0
CC(C)N1Cc2nnn(Cc3ccccc3)c2-c2cc(F)ccc2S1(=O)=O,.,3,10,.,.,.
CN(Cc1ccccc1)C(=O)OCc1cn(Cc2ccc(C(F)(F)F)cc2)nn1,.,15,3,.,.,.
O=[N+]([O-])c1cc(Br)c(Nc2ccccc2)c([N+](=O)[O-])c1,16,7,-40,-5,i,1
C=CCn1c(NC(=O)c2ccc(C)cc2)nc2ccccc21,54*,-7,-4,-11,0,11
CN(C(=O)c1ccc2c(=O)n3c(nc2c1)CCCCC3)c1ccccc1,53*,4,-3,-3,i,0
O=C(COc1cccc2c1CCN(Cc1ccccc1F)C2=O)N1CCCCC1,52*,-5,12,14,-1,0
CN(C)CCCn1c2c3ccccc3ccc2c2oc(=O)c3ccccc3c21,.,-15,4,-36,i,847*
CCC(=O)Nc1sc2c(c1C(N)=O)CCN(C(C)=O)C2,-18,2,-8,-2,.,10
Cc1ccc(NC(=O)CCSc2nnc(-c3ccco3)o2)cc1,-1,6,10,0,i,-8
O=C(CSc1nnc(SCc2cccc3ccccc23)s1)Nc1ccc(S(=O)(=O)Nc2nccs2)cc1,.,27,3,.,.,.
O=C(NC1CCCCN(Cc2cccc(C(F)(F)F)c2)C1=O)c1cccc([N+](=O)[O-])c1 (centres undefined),.,16,-11,.,.,.
O=C(CCn1c2c(c3ccccc31)CCCC2)NNC(=O)c1ccc(Cl)c([N+](=O)[O-])c1,52*,-4,-10,-17,0,15
CCOc1cc(/C=C2/C(=N)N3C(=NC2=O)SN=C3S(=O)(=O)C(C)C)ccc1OC(=O)c1ccco1,-1,20,-3,-3,-2,62*
